This note sets out measurements from PubChem BioAssay AID624354 (Sanford-Burnham Center for Chemical Genomics, 2012).

Several values for one entry are separate records, joined by “and”; a condition that tells them apart may be missing. Equal values may be shown once. Out of some 360,000 compounds screened, about 3,800 (1.1%) were called active.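 Rule for the calls: active = compounds causing at least 50% loss of cell viability in the single-dose screen, relative to plate controls; inactive = the rest.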 Shown is part of a subset that was picked to be rich in actives.

This assay in a line: viability loss with TRAIL in NB7+C8 cells, primary screen, TRAIL sensitizer project, cell-based, ATPlite luminescence (AID 624354). As to conditions: at 10 µM, hits give high values.
Regarding `CN(CCO)c1ccc(/C=N/Nc2nncc3ccccc23)cc1`, the inhibition (viability loss, TRAIL sensitization) is 95.3% (active). For `COc1ccc(NC(=O)c2ccc(C#CC(C)(C)O)cc2)cc1`, the inhibition (viability loss, TRAIL sensitization) was 0.194% (inactive).

With `O=C1C[C@@H]2c3c(cccc3CN1Cc1ccccc1)C[C@@H](O)[C@H]2O`, the inhibition (viability loss, TRAIL sensitization) is -11.3% (inactive). On to `Cc1ccc(S(=O)(=O)N[C@H]2CCC[C@@H]2O)cc1`, for which the inhibition (viability loss, TRAIL sensitization) was 1.92% (inactive).

As for `O=C(c1cccs1)N1C[C@H](n2cc(C3CC3)nn2)[C@@H](O)C[C@@H]1c1ccccc1`, the inhibition (viability loss, TRAIL sensitization) is -1.93% (inactive).

For `Cc1nc2ccccc2c(C)c1C(=O)c1ccc(F)cc1`, the inhibition (viability loss, TRAIL sensitization) was 2.13% (inactive). Regarding `C[C@@H]1CN([C@@H](C)CO)C(=O)c2cc(NS(C)(=O)=O)ccc2O[C@@H](C)CCCCO[C@H]1CN(C)C(=O)Nc1ccc2c(c1)OCO2`, the inhibition (viability loss, TRAIL sensitization) is -14.6% (inactive). For `O=C(CN1C(=O)NC(Cc2ccccc2)(Cc2ccccc2)C1=O)NCC1CCCCC1`, the inhibition (viability loss, TRAIL sensitization) was -33.8% (inactive). On to `Cc1ccc(S(=O)(=O)NCC2CCC(C(=O)N3CCOCC3)CC2)cc1` (stereo not given), for which the inhibition (viability loss, TRAIL sensitization) is -6.3% (inactive).

Turning to `O=C(Cc1ccccc1)N1CCN(S(=O)(=O)c2ccc([N+](=O)[O-])cc2)CC1`, the inhibition (viability loss, TRAIL sensitization) is -7.16% (inactive). `COc1ccc(C(CCN(Cc2ccc(OC)c(OC)c2)C(=O)CCl)c2ccccc2)cc1` (stereo not given): the inhibition (viability loss, TRAIL sensitization) was 97.3% (active). Regarding `O=C(COC(=O)c1ccc(O)cc1O)c1ccc2c(c1)OCCO2`, the inhibition (viability loss, TRAIL sensitization) is 0.773% (inactive). For `COc1ccc(S(=O)(=O)N2CCOCC2)cc1NC(=O)CC1CC2CCC1C2` (stereo not given), the inhibition (viability loss, TRAIL sensitization) is -19.8% (inactive). For the compound `O=C(NCCCN1CCN(c2ccccc2F)CC1)C1CCC(=O)N1C1CCCCC1` (stereo not given), the inhibition (viability loss, TRAIL sensitization) is 0.0726% (inactive). For `CC(=O)c1sc(N)nc1C`, the inhibition (viability loss, TRAIL sensitization) is -3.29% (inactive) and -3.98% (inactive). As for `O=C(Nc1ccccc1)c1ccc2c(c1)OCCCO2`, the figure is 78% (active). In the case of `CCOc1ccc2nc(N(CCCN(C)C)C(=O)c3ccc(C(=O)c4ccccc4)cc3)sc2c1`, the inhibition (viability loss, TRAIL sensitization) was 84.6% (active). `O=C1C2C3C=CC(C4CC34)C2C(=O)N1c1nccs1` (stereo not given): the inhibition (viability loss, TRAIL sensitization) is -2% (inactive). In the case of `CCN(CC(=O)Nc1c(F)cccc1F)C(=O)C1CCC1`, the inhibition (viability loss, TRAIL sensitization) was -2.6% (inactive). With `COc1cc(NC(=O)c2ccc(-c3csc(C)n3)cc2)c(OC)cc1Cl`, the inhibition (viability loss, TRAIL sensitization) was 25.1% (inactive). As for `COc1ccc(/C=N/NC(=O)Cn2cc(C(F)(F)F)ccc2=O)cc1`, the inhibition (viability loss, TRAIL sensitization) was -0.17% (inactive). The same measure for `Cc1c(C(=O)NCCN(C)C)oc2ccc(S(=O)(=O)N3CCCC3)cc12`: -7.61% (inactive). As to `COc1cc(/C=N/Nc2nn3cnnc3c3ccccc23)cc(OC)c1OC`, the inhibition (viability loss, TRAIL sensitization) was 69.3% (active). With `O=C(NCCO)C(=O)NCC(c1ccc2c(c1)OCO2)N1CCN(c2ccc(F)cc2)CC1` (stereo not given), the inhibition (viability loss, TRAIL sensitization) is -13% (inactive). For `Cc1ccc2cccc(OCCCOc3ccccc3CO)c2n1`, the inhibition (viability loss, TRAIL sensitization) was -4.7% (inactive). As to `Cc1ccccc1C(OCCN(C)C)C1CCCCC1` (stereo not given), the inhibition (viability loss, TRAIL sensitization) was -0.767% (inactive). As for `CN(C)CCCn1c(N)c(C#N)c2nc(C#N)c(C#N)nc21`, the inhibition (viability loss, TRAIL sensitization) was -10.7% (inactive). In the case of `CCOC(=O)C1CCN(C(=O)Cn2nc(C)c3c(C)n(-c4ccccc4)nc3c2=O)CC1`, the inhibition (viability loss, TRAIL sensitization) is -20.8% (inactive).

Regarding `O=C(NC1CCCCC1)c1ccc(CNc2c(N3CCOCC3)c(=O)c2=O)cc1`, the inhibition (viability loss, TRAIL sensitization) was -0.739% (inactive). Regarding `Cc1nn(-c2ccccc2)c(Cl)c1/C=N/NC(=O)c1nn(C)cc1[N+](=O)[O-]`, the inhibition (viability loss, TRAIL sensitization) was 54.6% (active). In the case of `CCOc1cc(/C=C(/C#N)c2ccc(Cl)cc2)cc(Cl)c1OCC(=O)O`, the inhibition (viability loss, TRAIL sensitization) was 11.5% (inactive). For the compound `Cc1nc2cc(S(=O)(=O)C(F)(F)F)ccc2s1`, the inhibition (viability loss, TRAIL sensitization) was 15.9% (inactive). `Cc1cc([N+](=O)[O-])ccc1NCc1cccc([N+](=O)[O-])c1`: the inhibition (viability loss, TRAIL sensitization) was 0.71% (inactive). The same measure for `Cc1noc(C)c1NC(=O)N(C)C[C@@H]1Oc2cc(Br)ccc2S(=O)(=O)N([C@@H](C)CO)C[C@H]1C`: 8.07% (inactive); for `NC(c1csc(NC(=O)Nc2cccc(C(F)(F)F)c2)n1)C1CCCCC1` (stereo not given): 88.8% (active). Regarding `COc1ccc(CNC(=O)COC(=O)c2sccc2C)cc1OC`, the inhibition (viability loss, TRAIL sensitization) is -16.5% (inactive).

For the compound `Cc1ccc(S(=O)(=O)NNC(=S)NC(C)(C)C)cc1`, the inhibition (viability loss, TRAIL sensitization) was -2.34% (inactive). As for `COc1cccc(C(=O)Nc2ccc(N3CCCC3)cc2)c1`, the inhibition (viability loss, TRAIL sensitization) is 46.7% (active). The same measure for `COc1ccc(OC)c(/C=N/NC(=O)c2ccc[n+](CC(=O)c3ccccc3)c2)c1`: -13.4% (inactive).

Turning to `CC(=O)OCC(C)n1c(=O)c2ccccc2n1C(C)=O` (stereo not given), the inhibition (viability loss, TRAIL sensitization) is -3.49% (inactive). Turning to `Cc1ccccc1CS(=O)(=O)CC1(O)CCN(C(=O)c2cccc(C(F)(F)F)c2)CC1`, the inhibition (viability loss, TRAIL sensitization) was 8.2% (inactive).

For the compound `CCN(C(=O)CN1C(=O)/C(=C/c2ccc(F)cc2)SC1=S)C1CCS(=O)(=O)C1` (stereo not given), the inhibition (viability loss, TRAIL sensitization) is -9.46% (inactive). The same measure for `CCCc1nn2c(=O)cc(CSCC(=O)Nc3cccc(C)c3)nc2s1`: -0.888% (inactive); for `O=C(CN1CCCC1)Nc1sc2c(c1C(=O)Nc1ccccc1)CCCC2`: 20.1% (inactive). For `NNC(=O)C1CCCn2c1nc1sc3c(c1c2=O)CCCC3` (stereo not given), the inhibition (viability loss, TRAIL sensitization) is 55.9% (active). For `O=C(C(Cc1ccccc1)n1cccc1)N1CCN(C2CCCCC2)CC1` (stereo not given), the inhibition (viability loss, TRAIL sensitization) was 1.84% (inactive). The same measure for `CCOc1ccc(N(CC(=O)NC2CCCCCC2)S(=O)(=O)c2c(C)[nH]c(=O)[nH]c2=O)cc1`: 11.6% (inactive); for `CNc1nc(SC)nc(N(C#N)CC(=O)OC)n1`: -0.928% (inactive); for `O=C(CP(=O)(c1ccccc1)c1ccccc1)N1CCOCC1`: -4.37% (inactive).

As to `Cc1ccc2nc(-c3ccncc3)cc(C(=O)Nc3ccncc3)c2c1`, the inhibition (viability loss, TRAIL sensitization) was 54% (active). With `C/C(=N\OC(=O)c1ccccc1)c1c(C)nc2cc(C)ccn12`, the inhibition (viability loss, TRAIL sensitization) was -6.57% (inactive). For the compound `Cc1ccc(S(=O)(=O)N(C)CC(=O)N2CCc3ccccc32)cc1`, the inhibition (viability loss, TRAIL sensitization) is -3.97% (inactive). As for `O=C(CSc1ncnc2c1nnn2Cc1ccc(F)cc1)NC1CCCC1`, the figure is -9.39% (inactive). As for `O=c1oc(/C=C/c2ccccc2)nc2ccccc12`, the inhibition (viability loss, TRAIL sensitization) is 77.8% (active). Take `Cc1c(Cl)c([N+](=O)[O-])nn1CC(=O)NCCCN1CCOCC1`: the inhibition (viability loss, TRAIL sensitization) is 27.8% (inactive). For `COc1cc(C=O)ccc1Oc1nnnn1-c1ccccc1`, the inhibition (viability loss, TRAIL sensitization) was 9.4% (inactive). Take `CC(C)C[C@H]1CNC(=S)N1C[C@H]1CCCN1C[C@H](Cc1ccc(O)cc1)N1C[C@H](Cc2ccc(O)cc2)N(CC2CCCCC2)C1=S`: the inhibition (viability loss, TRAIL sensitization) was 9.11% (inactive). The same measure for `COc1ccc2sc(-c3ccc(S(C)(=O)=O)cc3)c(C#Cc3cncn3C)c2c1`: 54.7% (active); for `CN(Cc1ccccc1)S(=O)(=O)c1nnc(NC(=O)c2ccccc2F)s1`: -10.5% (inactive); for `COc1ccc(C(=O)NC(C)c2nccs2)cc1OC1CCN(C(C)C)CC1` (stereo not given): -24.4% (inactive). The same measure for `Cc1ccc(C(C)C)c(OCCSc2nc3ccccc3n2CC(=O)O)c1`: -6.21% (inactive); for `O=C(NNC(=O)c1cc(S(=O)(=O)N2CCCCC2)ccc1Cl)c1ccccc1O`: 14% (inactive); for `Cc1nc(N2CCCC2C(=O)O)c2oc3ccccc3c2n1` (stereo not given): -12.2% (inactive). On to `C/C(=N\NC(=O)COc1ccc(C)cc1[N+](=O)[O-])c1ccc2c(c1)OCCO2`, for which the inhibition (viability loss, TRAIL sensitization) was -2.67% (inactive).

As to `CCc1ccc(-c2cc(C(=O)NN3CCN(C)CC3)c3ccccc3n2)cc1`, the inhibition (viability loss, TRAIL sensitization) is 58.3% (active). In the case of `COc1ccc(CCN2CNc3c(c(=O)n(C)c(=O)n3C)C2)cc1OC`, the inhibition (viability loss, TRAIL sensitization) is 7.29% (inactive). Take `Cc1ccccc1S(=O)(=O)N1[C@@H](c2cccc(Cl)c2)C(C(=O)O)=CC[C@H]1c1ccc(Cl)cc1`: the inhibition (viability loss, TRAIL sensitization) was 15.5% (inactive). For the compound `O=C(NCc1ccc(Cl)cc1)c1cc2c(nc3sccn32)s1`, the inhibition (viability loss, TRAIL sensitization) is 0.401% (inactive). Consider `CN(C)N=Nc1ccc2nc[nH]c2c1`, for which the inhibition (viability loss, TRAIL sensitization) is -7.76% (inactive). For `Cc1ccc(-c2cc(C(=O)N/N=C/C=C/c3ccccc3)n[nH]2)o1`, the inhibition (viability loss, TRAIL sensitization) is 0.486% (inactive).

For the compound `OC[C@@H]1CN(Cc2ccc(Cl)cc2)C[C@H](n2cnc3c(NCc4ccncc4)ncnc32)O1`, the inhibition (viability loss, TRAIL sensitization) was 0.808% (inactive). The same measure for `COC(=O)c1sc(NC(=O)COC(=O)C2CCC2)c(C(=O)OC)c1C`: -0.357% (inactive); for `O=C(O)c1c(NC(=O)N2CCCC2)sc2c1CCCC2`: 1.53% (inactive); for `Cc1nc2ccc(S(=O)(=O)NCC(=O)NCCN3CCCCC3C)cc2s1` (stereo not given): -1.47% (inactive). On to `Cc1ccccc1CN1C(=O)CSCC1(C)C(=O)Nc1c(C)cccc1C` (stereo not given), for which the inhibition (viability loss, TRAIL sensitization) is -13% (inactive).

With `COc1ccc(C2SCCN2S(=O)(=O)c2ccccc2)cc1OC` (stereo not given), the inhibition (viability loss, TRAIL sensitization) is 0.617% (inactive). The same measure for `CCCc1cc(=O)[nH]c(SCC(=O)N2C(C)CCCC2C)n1` (stereo not given): -9.5% (inactive); for `Cc1cnc(NC(=O)c2ccccn2)s1`: 56% (active).

Turning to `COc1ccc2nc(-c3ccccn3)ccc2c1`, the inhibition (viability loss, TRAIL sensitization) was 80.3% (active). In the case of `Cc1ccc(/C=C2\CCn3c2nc2cc(C(=O)O)ccc2c3=O)c(C)c1`, the inhibition (viability loss, TRAIL sensitization) was 5.96% (inactive). The same measure for `COc1ccccc1NS(=O)(=O)N(C)C`: -12.4% (inactive); for `COCCn1c(SCC(=O)Nc2nc(C)cs2)nnc1C(C)C`: -5.23% (inactive); for `CCOc1ccc(N/C=C/C(=O)c2ccccc2)cc1`: 66.6% (active). As for `CC(=O)c1cccc(-c2cnc3c(NC=O)cc(-c4ccc(N(C)C)cc4)cn23)c1`, the figure is 17.5% (inactive); as for `CC(=O)N1c2ccc(S(=O)(=O)N3CCCC(C(=O)NCc4ccc(Cl)cc4)C3)cc2CC1C` (stereo not given), 15.2% (inactive); as for `Cc1cc(C)n2nc(C(=O)OC(C)C(=O)c3cc(C)c(C)cc3C)nc2n1` (stereo not given), -12.9% (inactive). Take `CN(C)C(=O)CCc1ccc2c3c([nH]c2c1)[C@]1(CCc2ccccc2)[C@@H](C(=O)N2CCCCC2)C[C@H](CC(=O)NCCC2=CCCCC2)C(=O)N1CC3`: the inhibition (viability loss, TRAIL sensitization) was 13.2% (inactive). As for `CC(C)n1cnc2c(NCc3ccccc3)cc(OCC3CCN(C)CC3)cc21`, the figure is 54.6% (active); as for `O=C(NCCc1ccccn1)c1nc(Cn2cc([N+](=O)[O-])cn2)no1`, 2.01% (inactive); as for `Cc1cc(=O)[nH]c(N/N=C/c2c(C)nn(-c3ccccc3Cl)c2Cl)n1`, -2.12% (inactive).
